Rows were chosen to be rich in hits. Some 9.2% of all compounds tested hit in one or more screens of this group.
ELG1 DNA repair: blocks ELG1-dependent DNA repair in HEK293T cells; HEK293T ELG1-luciferase reporter, luminescence, 16 h; DNA damage induced by 5-fluorouridine; Potency, µM (top dose mostly 46.1 µM), without a hit: at the top dose activity change, negative = inhibition, hits mostly inhibitors; 330,000 tested, 2.3% active; also: % is scaled to controls: 0 for no effect and ±100 for the full control effect; nearly all actives have a fitted effect of over 55% in size
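In this reporter screen, reduction of luminescence relative to DMSO vehicle indicated activity. Compounds and 5-fluorouridine were added together to 2,000 cells per well, incubated for 16 hr at 37 °C, then developed with ONE-Glo.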
SMN2 splice enh: SMN2 splice variant enhancement; HEK293 SMN2-luciferase splicing reporter, luminescence, 30-36 h; Potency, µM (titrated, usually from 46.1 µM), for the others: top-dose activity change, positive = activation, hits mostly activators; 210,000 tested, 2.8% active; also: % of control where 0% means no effect; nearly all actives have a fitted effect of over 55% in size
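HEK293 cells carry an SMN2 […]–luciferase reporter in which exon 7 inclusion puts luciferase in frame. Cells were plated 10-12 h before compound addition, then incubated 30-36 h at 37C. ONE-Glo luminescence was read; sodium butyrate at 4.5 mM final served as control.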
FLuc modulator: counter-screen for miR-21 project: firefly luciferase inhibitors or activators. AID 588342. 360,000 tested, 6.9% active. purified FLuc, Km substrates, luminescence inhibition. P08659. Potency, µM (top dose mostly 57.5 µM), for the others: at the highest dose activity change, negative = inhibition, actives largely listed as inhibitors;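 also: plate controls were vehicle for no effect and reference inhibitor for full effect; nearly all actives have a fitted effect of over 55% in size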
Target sequence (P08659 whole entry, looked up): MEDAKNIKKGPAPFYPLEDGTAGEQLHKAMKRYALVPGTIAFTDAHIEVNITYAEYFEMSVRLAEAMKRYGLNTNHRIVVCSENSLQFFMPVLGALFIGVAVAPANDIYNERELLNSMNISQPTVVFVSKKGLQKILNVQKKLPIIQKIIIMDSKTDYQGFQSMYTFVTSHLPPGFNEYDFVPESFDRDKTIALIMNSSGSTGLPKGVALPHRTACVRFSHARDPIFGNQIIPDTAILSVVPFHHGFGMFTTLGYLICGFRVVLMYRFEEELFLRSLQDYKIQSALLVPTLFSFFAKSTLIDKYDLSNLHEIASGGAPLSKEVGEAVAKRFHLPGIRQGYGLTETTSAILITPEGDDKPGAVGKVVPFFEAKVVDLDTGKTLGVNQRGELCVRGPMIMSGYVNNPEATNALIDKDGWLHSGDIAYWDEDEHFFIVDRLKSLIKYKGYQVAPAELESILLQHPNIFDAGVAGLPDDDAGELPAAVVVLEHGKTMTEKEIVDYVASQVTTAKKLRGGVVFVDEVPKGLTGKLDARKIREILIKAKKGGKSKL
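Purified P. pyralis luciferase (10nM final) with 10uM D-luciferin and 10uM ATP (Km levels) in 50mM Tris acetate pH 7.5, 10mM Mg acetate, 0.01% Tween-20, 0.05% BSA; qHTS 6-point titration, ~60 µM downward; luminescence read.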
ELG1 genotoxic: induces genotoxicity in HEK293T cells with luciferase-tagged ELG1; HEK293T ELG1-luciferase reporter, luminescence, 16 h; Potency, µM (top dose mostly 46 µM), for the others: at the top dose activity change, positive = activation, usual class: activators; 330,000 tested, 1.3% active; also: % of control where 0% means no effect; nearly all actives have a fitted effect of over 60% in size
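HEK293T cells expressing luciferase-tagged ELG1 were treated with compound or DMSO for 16 hr at 37°C. Luciferase activity was then read after 30 min with ONE-Glo at room temperature; rising signal flags genetic stress.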
Rab9 promoter act: activators of Rab9 promoter; Potency, µM (top dose mostly 9.22 µM), without a hit: at the top dose activation, negative = inhibition, usual class: activators; AID 485297; Huh7 Rab9 promoter-luciferase reporter, luminescence, 24 h; 320,000 tested, 2.8% active; also: % of control where 0% means no effect; nearly all actives have a fitted effect of over 60% in size
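Luminescence read-out: Huh7 cells stably expressing Rab9-luciferase, treated 24 h with compound at 37 °C, then lysed with luciferase reagent for 10 min at ambient before reading.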
NPC1 prom act: NPC1 promoter activation | Huh7 NPC1 promoter luciferase reporter, 24 h | Potency, µM (doses to about 9.22 µM), inactives show top-dose activation, most hits filed as activators | 320,000 tested, 2.4% active | AID 485313; also: % of control where 0% means no effect; nearly all actives have a fitted effect of over 60% in size
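Stably transfected Huh7 (NPC1 promoter→luciferase), 1500 cells/well in Opti-MEM + 10% FBS, 2 h settle, then compound 24 h at 37 °C. Luminescence after 10 min with Amplite reagent.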
An asterisk follows results filed as active; u = inconclusive; x = no result given; [ ] = remark or other dose. Calls follow the shape of the dose curve; as a rule, active = well fitted curve in the direction sought with a large enough effect; inconclusive = small, poorly fitted or top-dose-only effect, or another doubt; inactive = no such curve, though single readings can be large; an effect the other way counts as inactive or inconclusive. Potency is read from the fitted curve at half-maximal effect.

SMILES | ELG1 DNA repair | SMN2 splice enh | FLuc modulator | ELG1 genotoxic | Rab9 promoter act | NPC1 prom act
CCn1c(=O)c(=O)n(CC)c2cc(N3CCCCC3)c(NC(=O)c3ccc(OC)c(OC)c3)cc21 | x | 3% | 4% | x | x | x
COc1cccc(Nc2ncnc3sc(C)cc23)c1 | u | x | 17µM* | u | u | 26%
Cc1ccc(-n2c(=O)c3sccc3n(Cc3cc(=O)n4ccccc4n3)c2=O)cc1F | 11% | 5% | 0% | 4% | -1% | -2%
COc1ccc(CNC(=O)C2CCN(S(=O)(=O)c3ccc4c(c3)CC(C)N4C(C)=O)CC2)cc1 (stereo not given) | u | x | 6% | -3% | 0% | -2%
COc1ccc2c(c1)c1c(C)c3cnccc3c(C)c1n2CCCN | x | -1%[9.22 µM] | x | x | x | x
CCS(=O)(=O)c1nn2c(N)c(/C=C3/C=CC(=O)C(OC)=C3)c(=O)nc2s1 | 8% | -15%[1.84 µM] | u | 1% | -4% | 6%
CCNC(=S)Nc1ccc(-c2nc3ccccc3[nH]2)cc1 | u | x | 11µM* | u | 1.1µM* | 3.2µM*
O=C(Nc1ccc(Cl)cn1)Nc1ccccc1F | u | u | u | 8% | 27% | 21%
COc1cccc(OCc2nc3ccccc3n2C)c1 | x | 16µM* | 11µM* | x | x | x
CCCCOc1ncnc2c1[nH]c1ccc(F)cc12 | u | -56% | 2.7µM* | -1% | -25% | -14%
CCOC(=O)CNC(=O)c1ccc2[nH]c3ccccc3c2c1 | u | -7% | 17µM* | 7% | -3% | -4%
CCCc1nc2sc3c(c2c(=O)n1NC(=O)CCC(=O)O)CCCC3 | 12% | 10% | u | -10% | -2% | -1%
CCN1C(=O)c2cccc3c(S(=O)(=O)Nc4ccccn4)ccc1c23 | u | u | 0% | 21µM* | -3% | -5%
CCN(CC)CC(=O)N1CCCC(N2CCN(c3cccc(C(F)(F)F)c3)CC2)C1 (stereo not given) | 1% | x | -9% | 1% | 2% | -1%
O=C(N/N=C/c1ccccc1)c1sccc1OCc1ccc(F)cc1 | -16% | -17% | 19µM* | 2% | 0% | -2%
NC(=S)n1[nH]c(-c2ccc([N+](=O)[O-])cc2)c(N=Nc2cccc(Cl)c2)c1=O | 3.7µM* | -62% | -17% | -20% | -22% | -14%
CCc1cc2c(=O)oc(-c3ccccc3F)nc2s1 | 7% | x | 3.4µM* | 0% | -2% | -3%
CCN(CC)c1ccc(C=Nc2ccc(C#N)cc2)c(O)c1 | -1% | -7% | -12% | 9% | 1% | 0%
COc1cc(/C=C/c2ccc3cccc([N+](=O)[O-])c3n2)ccc1OCC(=O)O | 15% | 6% | 1.9µM* | -1% | 2% | 1%
COC(=O)COc1ccc2c(=O)c(-c3ccccc3)coc2c1 | 6% | x | 17µM* | -2% | 1% | 3%
CC(C)CC1Nc2ncnc(N3CCCCC3)c2N(Cc2ccc(Br)cc2)C1=O (stereo not given) | 11% | x | 7% | -1% | 2% | -3%
CC(=O)N(C)c1ccc(NC(=O)Nc2ccc(C)c(C)c2)cc1 | 11% | x | u | 4% | 25% | 3%
CCOc1cc(N2CCOCC2)c(OCC)cc1NC(=O)[C@H](C)N1C(=O)C2CC=CCC2C1=O (stereo not given in full) | 2% | -1% | 1% | 3% | -2% | -9%
COc1ccc(S(=O)(=O)N(C)CC(=O)NCc2ccco2)cc1OC | 18% | x | 1% | 5% | -4% | 0%
Cc1ccccc1OCCCn1c(CCNC(=O)C2CCCCC2)nc2ccccc21 | x | -16% | u | x | x | x
SMILES | ELG1 DNA repair | SMN2 splice enh | FLuc modulator | ELG1 genotoxic | Rab9 promoter act | NPC1 prom act
CC(C)(C)c1ccc(C(=O)NCC(=O)OCC(=O)c2ccc3c(c2)-c2ccccc2C3)cc1 | 28% | -7% | u | 1% | -2% | 1%
CC1CCCCC1NC(=O)CCn1ccc2cc(S(=O)(=O)N3CCCC3)ccc21 (stereo not given) | 5% | x | 5% | -4% | -3% | -2%
COc1ccc([C@H]2CC(=O)C=C(c3cccc(OC)c3OC)C2)cc1OC | 9.2µM* | x | -10% | -7% | 2% | -4%
COc1cc2ccccc2cc1C(=O)Nc1ccc(CN2CCOCC2)cc1 | u | x | 15µM* | -11% | 19% | 19%
O=C(COC(=O)c1cc(=O)[nH]c2ccccc12)Nc1ccc(Cl)cn1 | 8% | x | 5% | 1% | -3% | -4%
O=C(Nc1ccc2c(c1)OCCO2)c1c(F)c(F)c(F)c(F)c1F | -1% | -4% | 2% | 1% | 5% | -1%
CC1=NN(c2ccccc2)C(=O)C1/C=C1/NC(=S)NC1=O (stereo not given) | -1% | x | 17µM* | -1% | 10% | 1%
Cc1cccc(NC(=S)NNC(=O)c2csc3c2CCCC3)c1 | u | u | 12µM* | 0% | u | u
COc1ccc(-c2cc3c(=O)n(CC(=O)NCCCN4CCC(Cc5ccccc5)CC4)ncn3n2)cc1 | u | x | 4.8µM* | u | u | u
Fc1cccc(/C=N/Nc2cc(N3CCOCC3)ncn2)c1 | u | x | 4.8µM* | u | 2µM* | 1.8µM*
CCOC(=O)c1sc(NC(=O)/C=C/c2cnn(C)c2C)c(C(=O)OC(C)C)c1C | -2% | 12% | 2% | 0% | -3% | -5%
Nc1cc(-c2nc3ncccc3o2)ccc1Cl | u | 10µM* | 19µM* | u | 4µM* | u
Cc1ccc(OC(=O)c2sc3ncn(C)c(=O)c3c2C)cc1 | u | 17% | u | 14% | 2.8µM* | 2.8µM*
CCc1ccccc1NC(=O)CSc1nnc(CNC(=O)c2ccco2)n1C | 3% | x | 0% | 0% | -1% | 0%
O=C(NNC(=O)c1cc2ccccc2o1)c1ccc(Cl)cc1 | 6% | x | 2% | 1% | 1% | 1%
CC1(C)Cc2c(sc(NC(=O)Nc3ccccc3)c2C(N)=O)CO1 | u | x | 12µM* | u | 1.3µM* | 4.5µM*
Cc1cc(C)c2oc(-c3ccc(C)c(NC(=O)/C=C/c4ccco4)c3)nc2c1 | x | -9% | 21µM* | x | x | x
O=C(COC(=O)c1cc(S(=O)(=O)N2CCCCC2)ccc1N1CCOCC1)NC1CCS(=O)(=O)C1 (stereo not given) | 2% | -6% | 0% | 1% | -6% | -4%
Cc1ccc(C(=O)NC2CCSC2=O)cc1 (stereo not given) | 26% | -15% | 4% | 6% | -8% | 0%
CS(=O)(=O)N1CCN(c2ccc(NC(=O)c3cccnc3Cl)cc2)CC1 | 20% | 20% | -9% | 7% | u | 3%

From PubChem BioAssay
